From PubChem BioAssay AID743480 (Broad Institute, 2014)
The list shows a part of the results. Active and inactive are the calls of the source.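 How the source made its calls: active means compounds whose fitted half-maximal signal-loss concentration is at most twice their highest valid dose; inconclusive means flat curve with 30 to 70% signal loss, or poor fit; inactive means the rest.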

Test: cytotoxicity in HepG2 cells, dose response, cytotoxicity control, cell-based, CellTiter-Glo luminescence, cherry-pick, set 4 (AID 743480)
Conditions: HepG2 viability, ATP luminescence, 72 h; series mostly up to 26 µM

Structure (SMILES) | outcome
COc1ccc(Cn2c(-c3ccc(Cl)cc3)c[n+]3ccccc23)cc1 | inactive
C=CCNC(=O)c1ccccc1NC(=O)c1ccc(Cl)c(S(=O)(=O)Nc2cccc(C)c2C)c1 | inactive
CC[C@H]1OC(=O)[C@H](C)[C@@H](O[C@H]2C[C@@](C)(OC)[C@@H](O)[C@H](C)O2)[C@H](C)[C@@H](O[C@@H]2O[C@H](C)C[C@H](N(C)C)[C@H]2O)[C@](C)(O)C[C@@H](C)[C@@H]2N[C@@H](COCCOC)O[C@H]([C@H]2C)[C@]1(C)O | inactive
